We go through 18 compounds from PubChem BioAssay AID2515 (National Center for Advancing Translational Sciences (NCATS), 2010).

Inconclusive results are not listed. Where a call stands in place of a potency, no number is given. Activity calls are given as the source filed them. The call rests on the fitted dose curve; in most records, active means well fitted inhibition curve with a large enough effect; inconclusive means small, poorly fitted or top-dose-only effect; inactive means flat fitted curve, though single readings scatter.

The target in the experiment is Luciferin 4-monooxygenase (Photinus pyralis) (UniProt P08659). As to the kind of experiment: Counterscreen Assay for Enhancers of SMN2 Splice Variant Expression: Interaction with Luciferase Reporter for Probe SAR. As to conditions: purified firefly luciferase, luminescence inhibition; series mostly up to 51 µM. The text has this: NIH Chemical Genomics Center [NCGC] NIH Molecular Libraries Probe Production centers Network [MLPCN] MLPCN Grant: R03 MH084179-01 Assay Submitter (PI): Elliot Androphy NCGC Assay Overview: Spinal muscular atrophy (SMA) is caused by insufficient levels of the survival motor neuron protein SMN. The SMN locus on chromosome 5q13 contains two inverted copies of SMN called SMN1 and SMN2 which are 99% identical at the amino acid level. SMN1 is a fully functional protein and SMN2 skips exon 7 90% of the time. Skipping of exon 7 produces non-functional protein product. 10% of the SMN2 protein includes exon 7 and is fully functional. In the SMA disease state, mutations in the SMN1 locus are the cause of the disease state. Because only 10% of SMN2 is of the fully functional form, it is not sufficient to overcome the deficiency produced by the loss of the SMN1 product. A therapy that either increases the amount of SMN2 product made increases the inclusion of exon 7 has been proposed for the treatment of SMA. We have designed an assay to identify small molecules that can increase the amount of functional SMN2 product by appending a luciferase reporter gene after the native SMN2 gene, such that inclusion of exon 7 in the expressed product places the luciferase sequence in frame, thus generating functional luciferase enzyme. One potential source of false positives in the primary screening assay is stabilization of the reporter luciferase via direct binding. This assay attempts to identify such compounds by screening directly for luciferase activity in the absence of the cellular system.
Chain of Luciferin 4-monooxygenase (Photinus pyralis) (P08659 whole entry, looked up, canonical isoform): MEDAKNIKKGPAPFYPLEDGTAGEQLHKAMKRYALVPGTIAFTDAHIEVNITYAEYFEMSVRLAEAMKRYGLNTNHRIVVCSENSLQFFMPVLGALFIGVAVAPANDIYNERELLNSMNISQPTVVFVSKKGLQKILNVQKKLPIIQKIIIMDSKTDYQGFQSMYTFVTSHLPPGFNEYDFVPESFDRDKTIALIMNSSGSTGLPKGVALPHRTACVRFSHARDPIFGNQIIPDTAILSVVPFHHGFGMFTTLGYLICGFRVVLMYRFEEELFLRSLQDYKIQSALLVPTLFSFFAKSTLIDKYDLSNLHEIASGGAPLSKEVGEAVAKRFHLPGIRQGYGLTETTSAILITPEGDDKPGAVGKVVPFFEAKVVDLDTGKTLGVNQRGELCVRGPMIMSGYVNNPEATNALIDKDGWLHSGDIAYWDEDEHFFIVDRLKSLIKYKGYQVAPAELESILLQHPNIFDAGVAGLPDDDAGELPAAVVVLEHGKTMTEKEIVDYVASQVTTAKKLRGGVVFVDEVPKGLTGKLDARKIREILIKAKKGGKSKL
NCGC Assay Protocol Summary: The primary screen utilizes a luciferase reporter gene assay, combining the promoter and splicing based cassettes in tandem with the major portion of the native SMN1 cDNA, and then transfected into HEK293 cells. Compounds that modulate luciferase signal presumably modulate expression of […]. In this assay, we utilize purified firefly luciferase in lieu of a cellular reporter to identify compounds interacting directly with luciferase in the primary screen. Sequence, Parameter, Value, Description (1) Reagent, 2.5 uL, Enzyme in buffer (note A) (2) Compound, 23 nL, From stock solutions (3) Time, 5 minutes, Room temp (4) Reagent#2.5 ul, Luciferase detection reagent (note B) (5) Detector, 1 sec integrate, Luminescent read on Viewlux (note C) Sigma enzyme (1 mg) considered to be MW 61,000 diluted in 357 ul assay buffer to 50 uM stock. A - Enzyme and buffer consists of 50 mM Tris-acetate pH 7.6, 10 mM Mg acetate 0.05% BSA, 0.01% Tween and 5 nM firefly luciferase B - Detection reagent = britelite plus diluted 1:10 in PBS C - Viewlux settings were 1 second integration medium sensitivity Keywords: Spinal muscular atrophy, SMA, SMN2, high throughput screening, MLSMR, MLPCN, NIH Roadmap, qHTS and NCGC
In general terms: A counterscreen serves to expose hits that act by an unwanted route or on another target.
Take `CN(C)C(=O)c1cccc(-c2csc(N3CCC(C(N)=O)CC3)n2)c1`: the Potency result is “inactive”.
Consider `NC(=O)C1CCN(c2nc(-c3ccccc3F)cs2)CC1`, for which the Potency is 35.7 µM (active).
For the compound `Cc1ccc(-c2csc(N3CCC(C(N)=O)CC3)n2)cc1`, the Potency was 12.7 µM (active).
`CS(=O)(=O)c1ccccc1-c1csc(N2CCC(C(N)=O)CC2)n1`: the Potency result is “inactive”.
As for `NC(=O)C1CCN(c2nc(-c3ccc4ccccc4c3)cs2)CC1`, the Potency was 31.8 µM (active).
As for `CS(=O)(=O)c1cccc(-c2csc(N3CCC(C(N)=O)CC3)n2)c1`, the Potency entry was “inactive”.
For the compound `NC(=O)C1CCN(c2nc(-c3cccc(N)c3)cs2)CC1`, the Potency result is “inactive”.
Turning to `Cc1noc(C)c1-c1csc(N2CCC(C(N)=O)CC2)n1`, the Potency result is “inactive”.
In the case of `CN(C)c1ccccc1-c1csc(N2CCC(C(N)=O)CC2)n1` it was “inactive”; in that of `NC(=O)C1CCN(c2nc(-c3ccc(Br)cc3)cs2)CC1`, 40.1 µM (active); in that of `Cn1ccc2cc(-c3csc(N4CCC(C(N)=O)CC4)n3)ccc21`, 10.1 µM (active).
For the compound `NC(=O)C1CCN(c2nc(-c3ccc4c(c3)OCCO4)cs2)CC1`, the Potency is 4.5 µM (active).
On to `NC(=O)C1CCN(c2nc(-c3cc4ccccc4o3)cs2)CC1`, for which the Potency is 31.8 µM (active).
In the case of `NC(=O)C1CCN(c2nc(-c3cccnc3)cs2)CC1`, the Potency result is “inactive”.
With `NC(=O)C1CCN(c2nc(-c3ccccc3N)cs2)CC1` the entry was “inactive”; with `CN(C)c1cccc(-c2csc(N3CCC(C(N)=O)CC3)n2)c1`, 12.7 µM (active).
For `NC(=O)C1CCN(c2nc(-c3ccc(F)cc3)cs2)CC1`, the Potency was 28.4 µM (active).
In the case of `NC(=O)C1CCN(c2nc(-c3ccccc3C(F)(F)F)cs2)CC1` it was “inactive”.
